# Test results as given in PubChem BioAssay.
# The source made the active and inactive calls.
# Tests used:
# [1] = target: NADPH oxidase 5 (Homo sapiens) (UniProt Q96PH1); test: compounds shifting NOX5 Amplex Red fluorescence – cell-based, HEK293-NOX5, NOX inhibitor project, primary screen (AID 1161); details: HEK293-NOX5, ionomycin, 45 min, higher = more signal
# [2] = compound effects on lung adenocarcinoma cell viability – A549, calcein-AM fluorescence, 48 h, basal, profiling panel (AID 1162); details: higher = more signal; also: test concentration not given here
# [3] = compound effects on differentiated 3T3-L1 adipocyte viability – cell-based, 3T3-L1 adipocytes, calcein-AM fluorescence, 48 h, basal, profiling panel (AID 1163); details: 3T3-L1 adipocytes viability, higher = more signal; also: test concentration not given here
# [4] = compound effects on hepatocellular carcinoma cell viability – HepG2, calcein-AM fluorescence, 48 h, basal, profiling panel (AID 1164); details: higher = more signal; also: test concentration not given here
# [5] = compound effects on multiple myeloma cell viability – MM1S, calcein-AM fluorescence, 48 h, basal, profiling panel (AID 1165); details: higher = more signal;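 also: viability of MM1S multiple myeloma cells under basal unstimulated conditions; test concentration not given here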
# [6] = calcein-AM signal in unstimulated myeloma cells – cell-based, calcein-AM fluorescence, 48 h, PK04 Diversity Set, profiling panel (AID 1166); details: RPMI8226 myeloma viability, higher = more signal;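 also: cells grown under basal conditions without added stimulus; test concentration not given here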
# [7] = JC-1 mitochondrial signal, unstimulated HepG2 cells – cell-based, JC-1 fluorescence, 24 h, 100 nL compound, profiling panel (AID 1167); details: HepG2 mitochondrial potential, higher = more signal; also: test concentration not given here
# [8] = JC-1 mitochondrial signal, unstimulated adipocytes – cell-based, JC-1 fluorescence, 3T3-L1 adipocytes, 24 h, 100 nL compound, profiling panel (AID 1168); details: JC-1 mitochondrial fluorescence, higher = more signal, called active from +8 up or from −8 down; also: test concentration not given here
# [9] = JC-1 mitochondrial signal, unstimulated myeloma cells – cell-based, JC-1 fluorescence, RPMI8226, 24 h, 100 nL compound, profiling panel (AID 1169); details: JC-1 mitochondrial potential fluorescence, higher = more signal; also: test concentration not given here
# [10] = JC-1 mitochondrial signal, unstimulated MM1S myeloma – cell-based, JC-1 fluorescence, 24 h, 100 nL compound, profiling panel (AID 1170); details: MM1S mitochondrial potential, higher = more signal; also: test concentration not given here
# [11] = resazurin metabolic signal in A549 cells – cell-based, resazurin fluorescence, 24 h, PK04 Diversity Set, profiling panel (AID 1171); details: A549 viability, higher = more signal, called active from +8 up or from −8 down; also: test concentration not given here
# [12] = resazurin metabolic signal in HepG2 cells – cell-based, resazurin fluorescence, 24 h, PK04 Diversity Set, profiling panel (AID 1172); details: HepG2 viability, higher = more signal; also: test concentration not given here
# [13] = budding yeast growth changes without added modifier – OD600, strain BY4716, 24 h, basal condition, primary screen (AID 1173); details: S. cerevisiae BY4716 growth, OD600, 24 h; higher = more signal, called active from +8 up or from −8 down
# [14] = viability profiling in MM1S myeloma cells – cell-based, resazurin fluorescence, basal, 24 h, PK04 Diversity Set, profiling panel (AID 1174); details: higher = more signal, called active from +8 up or from −8 down; also: test concentration not given here
# [15] = target: Dihydroorotate dehydrogenase (quinone), mitochondrial (Plasmodium falciparum (isolate 3D7)) (UniProt Q08210); test: inhibition of P. falciparum DHODH – biochemical, C-terminal His tag, absorbance 600 nm, primary screen (AID 1175); details: PfDHODH enzyme, DCIP absorbance 600 nm; higher = more signal, called active from +8 up or from −8 down;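 also: recombinant parasite enzyme with a five histidine tag at its C terminus; test concentration not given here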
# [16] = growth modulation of vineyard yeast isolate – strain RM11-1a, OD600, basal, 24 h, primary screen (AID 1177);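 also: cultures grown under basal conditions with no added stressor; test concentration not given here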; details: S. cerevisiae RM11-1a growth, OD600, 24 h; higher = more signal, called active from +8 up or from −8 down
# [17] = growth of efflux-deficient E. coli DRC39 – strain DRC39, OD650, 24 h, E. coli filamentation inducers, primary screen (AID 1178);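 also: growth measured as culture turbidity by optical density at 650 nm; test concentration not given here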; details: E. coli DRC39 acrAB, higher = more signal, called active from +8 up or from −8 down
# [18] = growth of efflux-deficient E. coli DRC39 – strain DRC39, OD650, 48 h, E. coli filamentation inducers, primary screen (AID 1179);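 also: screen aims at cell division blockers that make cells filament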; details: E. coli DRC39 delta-acrAB growth, higher = more signal, called active from +8 up or from −8 down
# [19] = viability profiling in RPMI8226 myeloma cells – cell-based, resazurin fluorescence, basal, 24 h, PK04 Diversity Set, profiling panel (AID 1180); details: higher = more signal;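 also: RPMI8826 multiple myeloma cell line at 5000 cells per well; test concentration not given here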
# [20] = target: E3 ubiquitin-protein ligase XIAP (Homo sapiens) (UniProt P98170); test: small molecules binding XIAP protein – biophysical, small-molecule microarray, fluorescence 635 nm, primary screen (AID 1181); details: higher = more signal;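 also: score merges 667 nm emission and signal to noise over triplicate slides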
# Chain of E3 ubiquitin-protein ligase XIAP (Homo sapiens) (P98170 whole entry, looked up): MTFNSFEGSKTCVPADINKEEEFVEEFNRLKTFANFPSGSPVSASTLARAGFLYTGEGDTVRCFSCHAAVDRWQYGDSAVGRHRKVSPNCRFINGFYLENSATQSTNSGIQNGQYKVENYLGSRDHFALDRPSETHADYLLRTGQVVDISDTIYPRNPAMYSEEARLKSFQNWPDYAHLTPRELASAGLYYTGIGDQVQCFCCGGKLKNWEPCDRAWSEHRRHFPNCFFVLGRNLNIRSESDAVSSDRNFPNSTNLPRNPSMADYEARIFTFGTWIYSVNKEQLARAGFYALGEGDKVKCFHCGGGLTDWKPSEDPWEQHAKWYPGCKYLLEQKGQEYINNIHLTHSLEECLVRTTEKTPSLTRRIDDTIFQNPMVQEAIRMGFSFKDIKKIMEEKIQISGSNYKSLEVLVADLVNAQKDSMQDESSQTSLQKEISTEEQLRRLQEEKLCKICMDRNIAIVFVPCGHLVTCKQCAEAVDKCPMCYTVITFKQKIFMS
# Chain of Dihydroorotate dehydrogenase (quinone), mitochondrial (Plasmodium falciparum (isolate 3D7)) (Q08210 whole entry, looked up): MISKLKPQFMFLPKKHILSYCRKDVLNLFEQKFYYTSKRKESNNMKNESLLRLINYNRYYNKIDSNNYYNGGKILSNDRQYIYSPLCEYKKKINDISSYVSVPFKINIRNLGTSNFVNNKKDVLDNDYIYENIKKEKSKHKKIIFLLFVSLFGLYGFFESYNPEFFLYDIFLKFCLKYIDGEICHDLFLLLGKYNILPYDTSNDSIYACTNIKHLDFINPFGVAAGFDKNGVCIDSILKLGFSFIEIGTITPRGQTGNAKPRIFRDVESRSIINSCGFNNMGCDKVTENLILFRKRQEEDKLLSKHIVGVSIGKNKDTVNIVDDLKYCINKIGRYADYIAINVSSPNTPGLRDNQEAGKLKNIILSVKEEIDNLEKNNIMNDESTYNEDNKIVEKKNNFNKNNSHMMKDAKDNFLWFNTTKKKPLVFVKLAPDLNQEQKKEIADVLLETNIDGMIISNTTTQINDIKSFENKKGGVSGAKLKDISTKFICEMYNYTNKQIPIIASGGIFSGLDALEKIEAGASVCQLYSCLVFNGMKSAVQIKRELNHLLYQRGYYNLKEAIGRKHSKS
# Chain of NADPH oxidase 5 (Homo sapiens) (Q96PH1 whole entry, looked up): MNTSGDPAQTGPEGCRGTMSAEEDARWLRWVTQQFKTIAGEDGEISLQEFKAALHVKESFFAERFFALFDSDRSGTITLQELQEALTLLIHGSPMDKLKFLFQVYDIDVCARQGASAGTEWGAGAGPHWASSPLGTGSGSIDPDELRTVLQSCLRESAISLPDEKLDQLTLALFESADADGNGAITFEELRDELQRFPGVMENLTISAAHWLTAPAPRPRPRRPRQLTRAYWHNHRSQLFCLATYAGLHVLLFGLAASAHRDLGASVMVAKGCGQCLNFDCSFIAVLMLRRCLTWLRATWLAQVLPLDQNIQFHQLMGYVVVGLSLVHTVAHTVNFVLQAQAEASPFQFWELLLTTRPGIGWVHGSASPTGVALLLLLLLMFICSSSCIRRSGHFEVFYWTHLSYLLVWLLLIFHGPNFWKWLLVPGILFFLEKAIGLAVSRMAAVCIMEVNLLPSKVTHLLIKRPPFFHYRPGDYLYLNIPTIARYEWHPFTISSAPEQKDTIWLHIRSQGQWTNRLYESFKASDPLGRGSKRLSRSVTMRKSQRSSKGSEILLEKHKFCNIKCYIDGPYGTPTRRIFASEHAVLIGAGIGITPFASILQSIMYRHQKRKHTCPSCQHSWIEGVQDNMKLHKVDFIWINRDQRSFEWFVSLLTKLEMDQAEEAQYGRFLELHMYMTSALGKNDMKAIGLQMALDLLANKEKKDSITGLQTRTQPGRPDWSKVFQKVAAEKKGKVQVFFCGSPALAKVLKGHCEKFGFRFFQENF
SMILES,z-score [1],z-score [2],z-score [3],z-score [4],z-score [5],z-score [6],z-score [7],z-score [8],z-score [9],z-score [10],z-score [11],z-score [12],z-score [13],z-score [14],composite z-score [15],z-score [16],z-score [17],z-score [18],z-score [19],composite z-score [20]
O=C(NO)[C@]1(Cc2ccccc2)N=C(c2ccc(OCCCO)cc2)O[C@@H]1c1ccccc1,2.06,1.86,1.33,1.18,1.87,-0.459,1.59,1.3 (inactive),-0.737,1.02,1.02 (inactive),1.47,-2.78 (inactive),1.41 (inactive),0.461 (inactive),-4.43 (inactive),2.26 (inactive),2.18 (inactive),0.963,0.0402
C=CCC(OC(C)=O)[C@@H]1[C@@H](N(Cc2cccc3ccccc23)C(=O)Cc2ccc(OC)cc2)c2cc(OCCCO)ccc2N1C(=O)Cc1ccc(OC)cc1 (stereo not given in full),2.4,1.25,1.47,0.691,1.76,-1.55,2.38,0.847 (inactive),-0.44,0.791,0.493 (inactive),-0.197,-1.63 (inactive),0.844 (inactive),0.363 (inactive),-0.27 (inactive),1.51 (inactive),0.443 (inactive),0.666,0.183
O=C(N1CCCCC1)[C@@]1(Cc2ccccc2)N=C(c2ccc(OCCCO)cc2)O[C@H]1c1ccccc1,-0.326,-1.51,1.33,-2.47,-3.48,-3.78,-1.61,0.804 (inactive),-0.982,-2.56,0.935 (inactive),0.569,-0.635 (inactive),-3.06 (inactive),0.31 (inactive),0.895 (inactive),1.97 (inactive),0.242 (inactive),-5.21,-0.0448
CC(C)[Si](C#C[Si](C(C)C)(C(C)C)C(C)C)(O[C@H](C)c1cn([C@H](C)c2ccccc2)nn1)C(C)C,0.265,2.27,0.517,0.417,-0.908,1.5,2.71,1.94 (inactive),-0.87,0.265,3.13 (inactive),1.3,-0.0779 (inactive),2.34 (inactive),-0.32 (inactive),-1.88 (inactive),2.06 (inactive),0.944 (inactive),2.41,-0.0559
CC(C)NC(=O)[C@@H]1c2ccccc2C(=O)N(Cc2cc(F)cc(C(F)(F)F)c2)[C@H]1c1ccc(CO)cc1,0.949,1.48,1.41,0.813,0.404,0.252,1.59,-0.64 (inactive),-0.834,0.621,1.84 (inactive),0.641,-0.518 (inactive),1.39 (inactive),-0.243 (inactive),-0.284 (inactive),1.33 (inactive),0.326 (inactive),1.5,-0.174
C=C1C=C(Br)C2(OCCCO2)[C@H]2OC12 (stereo not given in full),0.705,-1.53,-0.191,0.817,0.174,-0.0566,0.533,-0.696 (inactive),0.305,-0.443,-0.54 (inactive),-0.92,-0.353 (inactive),-2.94 (inactive),-0.99 (inactive),0.307 (inactive),0.846 (inactive),0.781 (inactive),-0.846,0.0009
COC(=O)[C@@]1(CCC(=O)OC(C)(C)C)COC(c2ccc(OCCCO)cc2)=N1,-2.25,0.196,1.52,-0.528,0.203,-0.0712,-0.407,-0.0189 (inactive),0.614,0.396,0.307 (inactive),0.863,-1.27 (inactive),0.867 (inactive),-0.402 (inactive),-0.612 (inactive),2.83 (inactive),1.14 (inactive),1.1,-0.217
[N-]=[N+]=NCc1ccccc1C[C@@]1(C(=O)NCc2ccccc2)N=C(c2ccc(OCCCO)cc2)O[C@@H]1c1ccccc1,0.0832,-2.22,0.904,-1.34,-2.85,-3.02,0.634,0.187 (inactive),-0.876,-0.758,0.507 (inactive),1.72,1.47 (inactive),-0.544 (inactive),-0.112 (inactive),0.971 (inactive),1.61 (inactive),0.407 (inactive),-0.732,-0.0172
